Measured potencies and affinities stand elsewhere. Records with an inconclusive call do not appear. Calls of active or inactive are those of the source.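 How the source made its calls, unless noted: active means a dose-response fit showing signal loss, with half-maximal concentration no higher than twice the top tested dose; inconclusive means flat fit between 30% and 70% signal loss, or poor fit; inactive means the rest.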
Assays:
[1] = Cryptococcus neoformans growth inhibition, dose response, Alamar Blue, cherry-picks (AID 686998;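 active means falling signal with fitted half-maximal potency no higher than twice the top valid tested dose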)
[2] = inducers of Cryptococcus neoformans cell lysis, dose response, AK release luminescence, cherry-picks (AID 687000;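 active means fitted dose curve reaches 40% lysis signal rise at or below the highest valid concentration tested for that sample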;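 further: luminescent detection of adenylate kinase leaking from lysed yeast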)
[3] = HepG2 cell cytotoxicity, dose response, cytotoxicity control, cherry-picks, set 2 (AID 687002)
[4] = HeLa cell cytotoxicity, dose response, cytotoxicity control, ATP luminescence, cherry-pick samples (AID 687004;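 active means a fitted half-maximal concentration no higher than twice the top valid tested dose, with signal falling as cells die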)

Measured: outcome

CCCNC(=O)N(C)C[C@H]1Oc2ncc(C#CC3CCCCC3)cc2C(=O)N([C@@H](C)CO)C[C@@H]1C
inactive: all assays above

O=C(C[C@H]1C[C@@H]2c3cc(NC(=O)CC4CC4)ccc3O[C@@H]2[C@@H](CO)O1)NCc1cccc(F)c1
inactive: all assays above

CC(C)NC(=O)N(C)C[C@H]1Oc2c(NC(=O)C3CCCCC3)cccc2C(=O)N([C@H](C)CO)C[C@H]1C
inactive: all assays above

C[C@@H]1CN([C@H](C)CO)C(=O)c2cc(NC(=O)Nc3cccc4ccccc34)ccc2O[C@H]1CN(C)C(=O)Nc1ccc(C(F)(F)F)cc1
inactive: all assays above

CO[C@@H]1CN(C)C(=O)c2ccc(NC(C)=O)cc2OC[C@@H](C)N(C(=O)c2ccccn2)C[C@H]1C
inactive: all assays above

O=C(Nc1ccc(F)cc1)N1C[C@H]2[C@@H](c3ccccc31)[C@@H](CO)N2Cc1cocn1
inactive: all assays above

Cc1ccc(S(=O)(=O)N(CC(=O)NCCSC2CCCCC2)c2ccccc2F)cc1
inactive: all assays above

CC(Sc1ncnc2c1cnn2-c1ccccc1)C(=O)Nc1ccc(N2CCOCC2)cc1 (stereo not given)
inactive: all assays above

CO[C@@H]1CN(C)C(=O)c2ccc(NC(=O)Nc3ccccc3)cc2OC[C@H](C)N(C(C)=O)C[C@H]1C
inactive: all assays above

C[C@@H]1CN([C@@H](C)CO)C(=O)c2cccc(NC(=O)Nc3ccccc3)c2O[C@H]1CN(C)S(=O)(=O)c1cn(C)cn1
inactive: all assays above

CC(NC(=O)COc1ccc([N+](=O)[O-])cc1)c1ccccc1 (stereo not given)
inactive: all assays above

CO[C@@H]1CN(C)C(=O)c2cc(NC(=O)Nc3cccc(F)c3)ccc2OC[C@H](C)N(C)C[C@@H]1C
inactive: all assays above

C[C@H]1CN([C@@H](C)CO)C(=O)c2cccc(NS(=O)(=O)c3cn(C)cn3)c2O[C@@H]1CN(C)CC1CCCCC1
inactive: all assays above

COCC#Cc1cnc2c(c1)C(=O)N([C@H](C)CO)C[C@H](C)[C@H](CN(C)C(=O)C1CC1)O2
inactive: all assays above

CC(C)NC(=O)Nc1ccc2c(c1)CC(=O)N([C@@H](C)CO)C[C@H](C)[C@H](CN(C)Cc1ccc3c(c1)OCO3)O2
inactive: all assays above

C[C@@H]1CN([C@H](C)CO)C(=O)Cc2cc(NC(=O)CCCCCC(=O)Nc3ccccc3N)ccc2O[C@H]1CN(C)Cc1ccc2c(c1)OCO2
inactive: all assays above

C[C@H]1CCCCO[C@@H](CN(C)C(=O)c2ccccc2)[C@@H](C)CN([C@@H](C)CO)C(=O)c2cc(NC(=O)c3ccncc3)ccc2O1
inactive: all assays above

COc1ccccc1CNC(=O)C[C@@H]1CC[C@@H]2[C@H](COc3ccc(NC(C)=O)cc3C(=O)N2C)O1
inactive: all assays above

CNC(=O)C[C@@H]1CC[C@H]2[C@@H](COC[C@H](O)CN2C(=O)Nc2ccc3c(c2)OCO3)O1
inactive: all assays above

COCC(=O)NC[C@@H]1N[C@@H](CO)[C@H]1c1ccc(C2=CCCC2)cc1
inactive: all assays above

CCS(=O)(=O)NCC[C@H]1CC[C@H](NS(=O)(=O)c2cccc(F)c2)[C@H](CO)O1
inactive: all assays above

Cc1ccc(S(=O)(=O)N2C[C@@H](O)COC[C@H]3O[C@H](CC(=O)NCc4ccc5c(c4)OCO5)CC[C@@H]32)cc1
inactive: all assays above

CC(=O)N1[C@H](CO)[C@H](c2ccc(-c3ccccc3)cc2)[C@H]1CNC(=O)C1CC1
inactive: all assays above

O=C(C[C@H]1CC[C@H]2[C@@H](COC[C@@H](O)CN2S(=O)(=O)c2ccc(Oc3ccccc3)cc2)O1)NC1CCC1
inactive: all assays above

C[C@@H]1CCCCO[C@@H](CN(C)S(=O)(=O)c2ccc(F)cc2)[C@@H](C)CN([C@@H](C)CO)C(=O)c2cc(NS(=O)(=O)c3ccc(F)cc3)ccc2O1
inactive: all assays above

C[C@H](CO)N1C[C@H](C)[C@@H](CN(C)C(=O)C2CCOCC2)Oc2ncc(C#CCc3ccccc3)cc2C1=O
inactive: all assays above

COc1cccc(C#Cc2cnc3c(c2)C(=O)N([C@H](C)CO)C[C@@H](C)[C@@H](CN(C)C(=O)C2CCOCC2)O3)c1
inactive: all assays above

Cc1cc(C(=O)Nc2cccc3c2O[C@H](CN(C)S(=O)(=O)c2ccccc2)[C@H](C)CN([C@H](C)CO)C3=O)n(C)n1
inactive: all assays above

Cc1ccc(N(CC(N)=O)S(=O)(=O)c2ccc(F)cc2)cc1
inactive: all assays above

CO[C@H]1CN(C)C(=O)c2cc(NC(=O)C3CCOCC3)ccc2OC[C@@H](C)NC[C@H]1C
inactive: all assays above

C[C@H]1CN([C@@H](C)CO)C(=O)Cc2cc(NC(=O)Nc3cccc4ccccc34)ccc2O[C@H]1CN(C)S(=O)(=O)c1cccs1
inactive: all assays above

CCC(=O)N(C)C[C@H]1Oc2cc(C#CC(C)(C)O)ccc2S(=O)(=O)N([C@H](C)CO)C[C@@H]1C
inactive: all assays above

CC(C)NC(=O)Nc1ccc2c(c1)C(=O)N([C@@H](C)CO)C[C@@H](C)[C@H](CN(C)C(=O)Cc1ccccc1)OCCCC[C@@H](C)O2
inactive: all assays above

CCNC(=O)Nc1ccc2c(c1)C(=O)N(C)[C@@H]1CC[C@H](CC(=O)N[C@@H](C)c3ccccc3)O[C@@H]1CO2
inactive: all assays above

O=C([C@@H]1[C@@H](CO)[C@@H]2Cn3c(cccc3=O)[C@H]1N2Cc1cccc(Cl)c1)N1CCOCC1
inactive: all assays above

CNC(=O)C[C@H]1CC[C@H]2[C@H](COc3ccc(NC(=O)c4cc(C)on4)cc3C(=O)N2C)O1
inactive: all assays above

O=C1CCC(C(=O)Nc2ccccc2)N1 (stereo not given)
inactive: all assays above

COCCNC(=O)C[C@@H]1CC[C@@H]2[C@H](COC[C@@H](O)CN2S(=O)(=O)c2ccccc2C)O1
inactive: all assays above

C[C@H](CO)N1C[C@H](C)[C@@H](CN(C)C(=O)c2cccc(F)c2)Oc2cc(-c3cncnc3)ccc2S1(=O)=O
inactive: all assays above

C[C@@H]1CN([C@@H](C)CO)C(=O)CCCn2nncc2CO[C@H]1CN(C)Cc1cccc(C(F)(F)F)c1
inactive: all assays above

COc1ccc(NC(=O)N(C)C[C@H]2OCc3ccccc3-c3c(n(C)c4ccccc34)C(=O)N([C@H](C)CO)C[C@@H]2C)cc1
inactive: all assays above

Cc1ccc(S(=O)(=O)Nc2ccc3c(c2)C(=O)N([C@H](C)CO)C[C@H](C)[C@@H](CN(C)Cc2ccccc2)O3)cc1
inactive: all assays above

COCC(=O)NC[C@H]1N[C@H](CO)[C@@H]1c1ccc(C2=CCCC2)cc1
inactive: all assays above

COc1ccc(OC(C)C(=O)NC(C)c2ccccc2)cc1 (stereo not given)
inactive: all assays above

C/C=C/c1ccc2c(c1)O[C@H](CN(C)S(=O)(=O)c1ccccc1)[C@H](C)CN([C@@H](C)CO)S2(=O)=O
inactive: all assays above

O=C(C[C@@H]1CC[C@H]2[C@@H](COC[C@@H](O)CN2C(=O)Nc2ccc(Cl)cc2)O1)NCCc1ccncc1
inactive: all assays above

COc1ccccc1CNC(=O)C[C@@H]1CC[C@@H]2[C@H](COC[C@@H](O)CN2Cc2ccccc2)O1
inactive: all assays above

CCNC(=O)C[C@@H]1CC[C@H]2[C@@H](COC[C@@H](O)CN2S(=O)(=O)c2ccccc2F)O1
inactive: all assays above

Cc1ccc(S(=O)(=O)N(C)C[C@@H]2Oc3ccc(NS(=O)(=O)c4ccc(Cl)cc4)cc3CC(=O)N([C@@H](C)CO)C[C@@H]2C)cc1
inactive: all assays above

COc1cccc(S(=O)(=O)N2C[C@@H](O)COC[C@H]3O[C@H](CC(=O)N4CCN(C)CC4)CC[C@@H]32)c1
inactive: all assays above

O=C(NCC[C@H]1CC[C@H](NS(=O)(=O)c2ccc(F)cc2)[C@@H](CO)O1)c1ccc2c(c1)OCO2
inactive: all assays above

CC(C)NC(=O)NCC[C@H]1CC[C@H](NC(=O)CN(C)C)[C@H](CO)O1
inactive: all assays above

O=C(C[C@H]1CC[C@H]2[C@@H](COC[C@@H](O)CN2C(=O)c2ccc(F)cc2)O1)N1CCOCC1
inactive: all assays above

CCC(=O)N1[C@@H]2Cn3c(cccc3=O)[C@H]1[C@@H](C(=O)NCc1ccccc1)[C@@H]2CO
inactive: all assays above

Cc1cccc(C)c1NC(=O)CNC(=O)C1CCCC1
inactive: all assays above
